Active and inactive are the calls of the source.
Tests used:
[1] = test system: PRMT1 (protein arginine N-methyltransferase 1); experiment: small molecules binding arginine methyltransferase PRMT1 – biochemical, small-molecule microarray, 635 nm fluorescence, primary screen (AID 1088); conditions: higher = more signal;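 note: binding of Prmt1 protein to compounds spotted on small-molecule microarray slides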
[2] = growth effects on S. cerevisiae YJM789 – YJM789 clinical isolate, OD600, 24 h, basal, primary screen (AID 1089); conditions: higher = more signal, called active from +8 up or from −8 down;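 note: growth of clinical yeast isolate S. cerevisiae YJM 789 seeded 1000 cells per well; test concentration not given here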
[3] = S. pombe growth modifiers, basal conditions – strain 972, OD600, 24 h, no modulator, primary screen (AID 1090);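 note: basal condition with compound alone and no growth modifier present; test concentration not given here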; conditions: S. pombe 972 growth, higher = more signal, called active from +8 up or from −8 down
[4] = budding yeast growth modifiers under rapamycin – strain BY4716, OD600, 96 h, primary screen (AID 1091); note: test concentration not given here; conditions: S. cerevisiae BY4716 + rapamycin, higher = more signal, called active from +8 up or from −8 down
[5] = molecular target: Torsin-1A-interacting protein 2 (Homo sapiens) (UniProt Q8NFQ8); experiment: small molecules binding lysate-expressed LULL1 – cell lysate, human LULL1 lysate, 635/667 nm fluorescence, primary screen (AID 1092); conditions: small-molecule microarray, hLULL1 lysate binding, 635 nm fluorescence; higher = more signal;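 note: probe is lysate of COS7 cells overexpressing human LULL1; score merges per-feature 667 nm fluorescence with signal-to-noise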
Torsin-1A-interacting protein 2 (Homo sapiens), sequence (Q8NFQ8 whole entry, looked up): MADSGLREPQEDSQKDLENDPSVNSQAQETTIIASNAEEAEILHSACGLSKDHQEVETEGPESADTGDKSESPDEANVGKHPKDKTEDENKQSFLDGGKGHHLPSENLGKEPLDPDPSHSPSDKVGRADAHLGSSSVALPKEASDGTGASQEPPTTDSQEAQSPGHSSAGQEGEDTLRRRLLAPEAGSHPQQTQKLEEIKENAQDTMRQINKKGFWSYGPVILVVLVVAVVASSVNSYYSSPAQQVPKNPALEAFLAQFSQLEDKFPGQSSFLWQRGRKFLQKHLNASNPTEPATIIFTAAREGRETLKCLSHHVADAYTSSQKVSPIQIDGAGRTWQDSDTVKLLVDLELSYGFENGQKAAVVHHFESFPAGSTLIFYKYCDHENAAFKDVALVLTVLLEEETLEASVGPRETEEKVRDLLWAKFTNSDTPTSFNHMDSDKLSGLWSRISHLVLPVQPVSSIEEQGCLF

[6] = optical density change of DRC41 E. coli – strain DRC41, OD650, 24 h, E. coli filamentation project, primary screen (AID 1093);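 note: MC1000 strain lacking acrAB efflux and sulA so SOS filamentation is blocked; test concentration not given here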; conditions: E. coli DRC41 growth, higher = more signal, called active from +8 up or from −8 down
[7] = probe aLefty2 binding to arrayed compounds – biochemical, biotinylated probe, 635/667 nm fluorescence, primary screen (AID 1094); conditions: small-molecule microarray, higher = more signal;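 note: score merges spot fluorescence near 667 nm with spot signal-to-noise ratio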
[8] = test system: Noggin (protein binding on small-molecule microarray); experiment: small molecules binding Noggin protein – biochemical, 635/667 nm fluorescence, primary screen (AID 1095); conditions: 635 nm fluorescence, higher = more signal;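 note: score merges 667 nm feature fluorescence with signal to noise over triplicate slides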
[9] = molecular target: Neurogenic locus notch homolog protein 3 (Homo sapiens) (UniProt Q9UM47); experiment: small molecules binding NOTCH3 protein – biochemical, 635/667 nm fluorescence, primary screen (AID 1096); conditions: small-molecule microarray, 635 nm fluorescence, higher = more signal
Neurogenic locus notch homolog protein 3 (Homo sapiens), sequence (Q9UM47 whole entry, looked up): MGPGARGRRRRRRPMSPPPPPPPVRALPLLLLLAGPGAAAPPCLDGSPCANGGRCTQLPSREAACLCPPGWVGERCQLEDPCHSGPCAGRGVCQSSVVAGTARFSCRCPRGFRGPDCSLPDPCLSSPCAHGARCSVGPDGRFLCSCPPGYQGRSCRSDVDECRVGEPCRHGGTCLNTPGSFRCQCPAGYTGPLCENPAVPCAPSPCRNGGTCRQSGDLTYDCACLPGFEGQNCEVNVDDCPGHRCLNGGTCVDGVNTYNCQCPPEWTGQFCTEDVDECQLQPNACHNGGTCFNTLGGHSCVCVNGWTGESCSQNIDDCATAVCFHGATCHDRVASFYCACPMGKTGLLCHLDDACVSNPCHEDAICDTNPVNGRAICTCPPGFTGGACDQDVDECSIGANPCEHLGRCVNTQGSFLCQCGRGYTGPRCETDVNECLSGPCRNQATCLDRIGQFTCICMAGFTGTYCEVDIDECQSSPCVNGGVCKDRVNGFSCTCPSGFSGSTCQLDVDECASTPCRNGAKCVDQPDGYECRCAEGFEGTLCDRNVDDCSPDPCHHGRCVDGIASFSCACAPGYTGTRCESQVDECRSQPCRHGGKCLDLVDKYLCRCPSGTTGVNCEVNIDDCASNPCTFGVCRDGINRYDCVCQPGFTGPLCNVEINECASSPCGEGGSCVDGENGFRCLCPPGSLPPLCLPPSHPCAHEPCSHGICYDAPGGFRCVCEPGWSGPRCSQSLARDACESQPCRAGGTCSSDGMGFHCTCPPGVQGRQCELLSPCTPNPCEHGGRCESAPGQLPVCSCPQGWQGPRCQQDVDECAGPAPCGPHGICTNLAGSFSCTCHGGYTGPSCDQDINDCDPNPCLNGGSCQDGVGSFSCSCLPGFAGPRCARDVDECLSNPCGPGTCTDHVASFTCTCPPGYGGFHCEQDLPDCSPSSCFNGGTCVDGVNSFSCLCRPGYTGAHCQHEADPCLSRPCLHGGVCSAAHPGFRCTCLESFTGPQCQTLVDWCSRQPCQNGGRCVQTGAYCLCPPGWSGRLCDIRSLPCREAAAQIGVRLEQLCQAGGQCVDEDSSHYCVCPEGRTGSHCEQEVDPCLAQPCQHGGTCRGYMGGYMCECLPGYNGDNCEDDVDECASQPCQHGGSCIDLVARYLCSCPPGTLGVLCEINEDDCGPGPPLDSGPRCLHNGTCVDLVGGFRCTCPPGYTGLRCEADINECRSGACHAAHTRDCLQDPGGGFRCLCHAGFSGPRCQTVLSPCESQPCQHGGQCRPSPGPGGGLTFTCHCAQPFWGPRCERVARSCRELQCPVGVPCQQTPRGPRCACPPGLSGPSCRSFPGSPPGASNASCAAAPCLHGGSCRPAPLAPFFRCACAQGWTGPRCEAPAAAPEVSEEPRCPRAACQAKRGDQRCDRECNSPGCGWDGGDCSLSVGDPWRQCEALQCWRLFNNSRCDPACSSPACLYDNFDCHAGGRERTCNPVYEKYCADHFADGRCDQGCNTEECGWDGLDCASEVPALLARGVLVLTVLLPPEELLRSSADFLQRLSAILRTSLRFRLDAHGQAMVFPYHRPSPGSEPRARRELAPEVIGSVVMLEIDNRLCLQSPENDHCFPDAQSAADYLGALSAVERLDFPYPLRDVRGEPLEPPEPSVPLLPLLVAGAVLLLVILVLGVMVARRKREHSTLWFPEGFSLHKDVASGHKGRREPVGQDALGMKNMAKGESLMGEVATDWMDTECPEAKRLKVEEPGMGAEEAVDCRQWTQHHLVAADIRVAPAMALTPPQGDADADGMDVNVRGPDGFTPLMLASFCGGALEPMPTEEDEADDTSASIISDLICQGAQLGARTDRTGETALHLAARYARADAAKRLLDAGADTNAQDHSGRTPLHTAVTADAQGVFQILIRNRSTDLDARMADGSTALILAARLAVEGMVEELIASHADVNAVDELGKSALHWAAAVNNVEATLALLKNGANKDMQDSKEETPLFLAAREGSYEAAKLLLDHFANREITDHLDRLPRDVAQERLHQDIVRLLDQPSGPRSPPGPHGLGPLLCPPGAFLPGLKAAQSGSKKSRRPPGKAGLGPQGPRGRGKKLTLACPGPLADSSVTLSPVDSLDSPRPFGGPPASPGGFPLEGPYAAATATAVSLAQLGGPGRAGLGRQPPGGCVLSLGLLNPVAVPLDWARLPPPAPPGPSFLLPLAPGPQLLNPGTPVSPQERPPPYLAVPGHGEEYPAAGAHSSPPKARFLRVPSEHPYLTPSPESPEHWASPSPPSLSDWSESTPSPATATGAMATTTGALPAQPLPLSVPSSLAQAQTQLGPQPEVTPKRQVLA

[10] = probe aEGFR binding to arrayed compounds – biochemical, biotinylated probe, 635/667 nm fluorescence, primary screen (AID 1097); conditions: small-molecule microarray, higher = more signal;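 note: probe is a biotinylated anti-EGFR antibody binding compounds printed on slides; score combines fluorescence near 667 nm and signal to noise of each spot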
[11] = test system: Plasmodium falciparum Sir2 (PF13_0152, Sir2A); experiment: Plasmodium falciparum Sir2A binding compounds – biochemical, small-molecule microarray, 635 nm fluorescence, primary screen (AID 1098); conditions: fluorescence 635 nm, higher = more signal;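 note: score merges spot fluorescence intensity with its signal-to-noise ratio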
[12] = probe aDKK1 binding to arrayed compounds – biochemical, biotinylated probe, 635/667 nm fluorescence, primary screen (AID 1099); conditions: small-molecule microarray, higher = more signal;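 note: score merges 667nm spot fluorescence with signal to noise across triplicate slides; reference of the scale not given here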
[13] = probe aCHRDL2 binding to arrayed compounds – biochemical, biotinylated probe, 635/667 nm fluorescence, primary screen (AID 1100); conditions: small-molecule microarray, higher = more signal
[14] = change in splice reporter luminescence, either direction, cell-based, HEK293, spliceosome inhibition project, primary screen (AID 1101); conditions: HEK293 splicing luciferase reporter, 24 h, higher = more signal, called active from +8 up or from −8 down;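 note: HEK293 cells carrying a splicing-competent luciferase reporter gene; test concentration not given here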
[15] = molecular target: Fibroblast growth factor 10 (Homo sapiens) (UniProt O15520); experiment: compounds binding fibroblast growth factor 10 – biochemical, small-molecule microarray, 635 nm fluorescence, primary screen (AID 1102); conditions: FGF10 binding, fluorescence 635 nm, higher = more signal
Fibroblast growth factor 10 (Homo sapiens), sequence (O15520 whole entry, looked up): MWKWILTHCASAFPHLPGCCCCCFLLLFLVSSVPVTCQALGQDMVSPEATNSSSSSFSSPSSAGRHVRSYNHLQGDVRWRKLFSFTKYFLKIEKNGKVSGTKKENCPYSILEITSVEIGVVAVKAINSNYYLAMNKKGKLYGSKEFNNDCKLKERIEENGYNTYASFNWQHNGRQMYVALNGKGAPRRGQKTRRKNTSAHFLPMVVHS

[16] = test system: glycogen synthase kinase-3 (GSK3A per assay name; protocol says GSK3B); experiment: compounds binding glycogen synthase kinase-3 – biochemical, small-molecule microarray, 635 nm fluorescence, GSK3A, primary screen (AID 1103); conditions: fluorescence 635 nm, higher = more signal; note: the record names both GSK3A and GSK3B
[17] = molecular target: Epidermal growth factor receptor (Homo sapiens) (UniProt P00533); experiment: compounds binding epidermal growth factor receptor – biochemical, small-molecule microarray, 635 nm fluorescence, primary screen (AID 1104); conditions: EGFR binding, higher = more signal;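 note: score merges 667 nm emission intensity with spot signal to noise over triplicate slides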
Epidermal growth factor receptor (Homo sapiens), sequence (P00533 whole entry, looked up): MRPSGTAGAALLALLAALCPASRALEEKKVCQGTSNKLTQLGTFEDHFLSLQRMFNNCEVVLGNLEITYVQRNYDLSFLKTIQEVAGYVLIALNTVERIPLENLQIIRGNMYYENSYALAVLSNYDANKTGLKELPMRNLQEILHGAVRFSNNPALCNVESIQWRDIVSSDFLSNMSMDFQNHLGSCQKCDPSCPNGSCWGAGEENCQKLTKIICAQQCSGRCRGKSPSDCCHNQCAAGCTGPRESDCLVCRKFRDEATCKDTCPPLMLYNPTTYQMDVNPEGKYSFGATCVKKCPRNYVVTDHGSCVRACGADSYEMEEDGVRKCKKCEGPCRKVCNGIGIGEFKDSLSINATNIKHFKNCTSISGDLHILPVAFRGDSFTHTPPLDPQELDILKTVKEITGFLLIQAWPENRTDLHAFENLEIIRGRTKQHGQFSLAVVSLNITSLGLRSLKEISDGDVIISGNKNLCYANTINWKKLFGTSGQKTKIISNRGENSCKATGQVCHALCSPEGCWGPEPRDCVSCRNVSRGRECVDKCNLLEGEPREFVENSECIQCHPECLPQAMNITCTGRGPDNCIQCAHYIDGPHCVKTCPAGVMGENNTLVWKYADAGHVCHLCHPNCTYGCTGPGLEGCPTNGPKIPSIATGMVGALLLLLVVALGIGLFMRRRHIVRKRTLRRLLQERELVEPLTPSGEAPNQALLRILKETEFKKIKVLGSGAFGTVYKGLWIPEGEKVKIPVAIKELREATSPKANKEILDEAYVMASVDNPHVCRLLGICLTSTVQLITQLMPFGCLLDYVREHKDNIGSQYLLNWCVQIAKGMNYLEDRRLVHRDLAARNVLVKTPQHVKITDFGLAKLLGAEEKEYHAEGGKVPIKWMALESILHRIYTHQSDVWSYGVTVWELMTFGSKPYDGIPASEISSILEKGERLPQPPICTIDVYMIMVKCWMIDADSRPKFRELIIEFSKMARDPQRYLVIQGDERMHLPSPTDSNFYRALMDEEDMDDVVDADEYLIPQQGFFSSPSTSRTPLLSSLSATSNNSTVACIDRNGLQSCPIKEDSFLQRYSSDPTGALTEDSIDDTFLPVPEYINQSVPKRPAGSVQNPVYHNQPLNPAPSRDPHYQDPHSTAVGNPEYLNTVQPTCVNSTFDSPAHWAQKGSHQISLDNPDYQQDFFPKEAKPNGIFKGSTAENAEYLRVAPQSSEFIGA

[18] = molecular target: Follistatin-related protein 3 (Homo sapiens) (UniProt O95633); experiment: compounds binding follistatin-related protein 3 – biochemical, small-molecule microarray, 635 nm fluorescence, primary screen (AID 1105); conditions: FSTL3 binding, higher = more signal;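 note: score merges emission near 667 nm and signal to noise per printed spot across three slides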
Follistatin-related protein 3 (Homo sapiens), sequence (O95633 whole entry, looked up): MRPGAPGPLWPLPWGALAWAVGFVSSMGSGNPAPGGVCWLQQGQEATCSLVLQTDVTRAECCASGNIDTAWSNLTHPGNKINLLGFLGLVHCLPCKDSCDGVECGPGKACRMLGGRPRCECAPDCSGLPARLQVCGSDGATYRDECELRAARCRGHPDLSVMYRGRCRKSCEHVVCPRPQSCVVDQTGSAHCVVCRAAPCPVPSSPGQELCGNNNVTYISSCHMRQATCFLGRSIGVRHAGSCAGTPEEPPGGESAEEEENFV

[19] = molecular target: Dickkopf-related protein 1 (Homo sapiens) (UniProt O94907); experiment: small molecules binding DKK1 protein – biochemical, small-molecule microarray, 635 nm fluorescence scan, primary screen (AID 1106); conditions: higher = more signal;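 note: score merges emission near 667 nm with signal to noise over three replicate slides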
Dickkopf-related protein 1 (Homo sapiens), sequence (O94907 whole entry, looked up): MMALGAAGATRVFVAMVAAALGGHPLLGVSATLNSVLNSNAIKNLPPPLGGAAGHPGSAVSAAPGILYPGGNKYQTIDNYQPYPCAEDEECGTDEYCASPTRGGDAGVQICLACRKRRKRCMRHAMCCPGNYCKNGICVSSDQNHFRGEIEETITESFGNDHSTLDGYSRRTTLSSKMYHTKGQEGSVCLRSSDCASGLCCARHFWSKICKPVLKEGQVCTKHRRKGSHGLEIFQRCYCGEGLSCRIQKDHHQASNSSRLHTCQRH

[20] = test system: Inhibin beta A chain (activin A); experiment: small molecules binding activin A – biochemical, small-molecule microarray, 635 nm fluorescence scan, primary screen (AID 1107); conditions: INHBA, higher = more signal;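 note: mouse activin A protein probed at 4.33 µg/mL on printed slides; score merges bound-protein fluorescence near 667 nm with spot signal-to-noise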

SMILES | composite z-score [1] | z-score [2] | z-score [3] | z-score [4] | composite z-score [5] | z-score [6] | composite z-score [7] | composite z-score [8] | composite z-score [9] | composite z-score [10] | composite z-score [11] | composite z-score [12] | composite z-score [13] | z-score [14] | composite z-score [15] | composite z-score [16] | composite z-score [17] | composite z-score [18] | composite z-score [19] | composite z-score [20]
COCCOC(=O)N1C(=O)[C@@]2(c3cc(C#CC4=CCCCC4)ccc31)[C@H](c1ccc(OCCO)cc1)N1[C@H](c3ccccc3)[C@H](c3ccccc3)OC(=O)[C@H]1[C@@H]2C(=O)N1CCCCCCC1 | 1.54 | -1.06 (inactive) | -0.301 (inactive) | 1.89 (inactive) | 2.96 | 3.25 (inactive) | 1.18 | 1.21 | 1.07 | 0.604 | 0.959 | 1.43 | 1.16 | -1.07 (inactive) | 1.02 | 1.33 | 0.513 | 1.46 | 1.01 | 1.7
CCCC[C@@H]1C[C@H]1[C@@H](NC(=O)Cc1ccccc1)c1ccc(Cl)cc1 | 0.576 | 0.0911 (inactive) | -1.16 (inactive) | 1.68 (inactive) | 3.14 | -0.76 (inactive) | 0.105 | 1.34 | 1.03 | 0.218 | 0.906 | 1.22 | 1.45 | -0.0981 (inactive) | 0.592 | 0.937 | 0.0572 | 0.868 | -0.946 | 0.674
COc1ccc([Si](C)(C)[C@@H]2[C@@H](CC(=O)N(CCO)Cc3ccccc3)O[C@]3(C(=O)N(Cc4ccc(N5CCC5=O)cc4)c4ccccc43)[C@H]2C)cc1 | -0.0625 | 0.127 (inactive) | -0.246 (inactive) | 1.87 (inactive) | 0.628 | 1.31 (inactive) | 0.536 | 0.343 | -0.0568 | -0.199 | 1.41 | -0.26 | 0.618 | -1.9 (inactive) | 0.0525 | -0.808 | 0.359 | 0.953 | 0.919 | 0.0242
CO[C@H]1O[C@H](CO)[C@@H](OC(=O)Nc2ccc(C(F)(F)F)cc2)[C@H](OC(=O)Nc2ccccc2-c2ccccc2)[C@H]1OC(=O)Nc1ccccc1-c1ccccc1 | 1.54 | 1.32 (inactive) | 2.36 (inactive) | 29.9 (active) | 3.29 | 0.0918 (inactive) | 0.0079 | 1.21 | 1.06 | 0.0108 | 1.29 | 0.13 | 0.411 | -1.03 (inactive) | 1.52 | 1.35 | 0.223 | 1.15 | 0.162 | 0.436
COCCOC(=O)N1C(=O)[C@@]2(c3cc(C#CC4=CCCCC4)ccc31)[C@H](C(=O)N1CCN(c3ncccn3)CC1)[C@H]1C(=O)O[C@H](c3ccccc3)[C@H](c3ccccc3)N1[C@@H]2c1ccccc1OCCO | 1.53 | 1.3 (inactive) | 0.683 (inactive) | 4.42 (inactive) | 2.75 | 1.96 (inactive) | -0.0687 | 1.14 | 1.04 | -0.0749 | 0.419 | -0.082 | -0.296 | -0.544 (inactive) | 1.3 | 1.28 | 0.396 | 1.19 | 0.402 | 0.451
COC(=O)[C@@]1(Cc2ccccc2)[C@@H]2[C@@H](CC(=O)[C@H]2CC(=O)C(=O)N(C)C)CN1C(=O)c1ccccc1 | -0.476 | 1.02 (inactive) | 1.29 (inactive) | 0.633 (inactive) | 3.34 | -0.2 (inactive) | -0.0221 | -0.505 | -0.18 | 0.142 | 1.05 | 0.0889 | 0.929 | -0.155 (inactive) | 0.225 | -0.901 | -0.185 | -0.0272 | -0.782 | 0.988
COC(=O)[C@@]1(Cc2ccc(F)cc2)[C@H]2c3cc(C(=O)N(C)C)n(CCn4cc([N+](=O)[O-])nc4C)c3C[C@H]2CN1C(=O)c1ccccc1 | -0.394 | 0.126 (inactive) | 0.713 (inactive) | 0.942 (inactive) | 2.87 | -1.66 (inactive) | 0.12 | -0.885 | -0.455 | -0.0039 | 0.445 | 0.539 | 0.648 | 1.11 (inactive) | -0.279 | 0.0339 | -0.0789 | -0.445 | -0.145 | 0.894
COCCOC(=O)N1C(=O)[C@@]2(c3cc(C#CC4(O)CCCCCC4)ccc31)[C@H](C(=O)N1CCc3cc(OC)c(OC)cc3C1)[C@H]1C(=O)O[C@H](c3ccccc3)[C@H](c3ccccc3)N1[C@@H]2c1ccc(O)cc1 | 1.54 | 0.449 (inactive) | -0.929 (inactive) | 1.7 (inactive) | 2.96 | 1.55 (inactive) | -0.0699 | 1.44 | 1.05 | 1.04 | 0.974 | 0.142 | 0.248 | 0.543 (inactive) | 1.02 | 1.32 | 0.648 | 1.02 | 0.639 | 0.122

Source: PubChem BioAssay
